# VP16 counter: VP16 counterscreen qHTS for inhibitors of ROR gamma transcriptional activity. Drosophila S2 Gal4-VP16 UAS-luciferase, luminescence, 20 h. Potency, µM (titrated, usually from 53.6 µM), without a hit: top-dose activity, negative = inhibition, usual class: inhibitors. 3.5% of 310,000 active;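 further: Gal4-VP16 expression switched on by copper sulfate through the metallothionein promoter; nearly all actives have a fitted effect of over 50% in size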
# 12-LOX inh: Primary qHTS assay for inhibitors of human arachidonate 12S-lipoxygenase (ALOX12): Round 2. purified 12hLO, xylenol orange hydroperoxide absorbance. Potency, µM (titrated, usually from 108 µM), without a hit: at the highest dose activity change, negative = inhibition, usual class: inhibitors. 1.1% of 580,000 active. Polyunsaturated fatty acid lipoxygenase ALOX12 (Homo sapiens), P18054
#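 Hydroperoxide product was detected by ferrous iron/xylenol orange as the 573 to 405 nm absorbance ratio. Arachidonic acid at 40 uM (final) was turned over for 30 min at room temperature by 150 nM human 12hLO, pH 7.0 Hepes buffer, after 15 min compound preincubation.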
# RORgamma inh: qHTS for inhibitors of ROR gamma transcriptional activity. Drosophila S2 Gal4-RORgamma UAS-luciferase reporter, 20 h. Potency, µM (doses to about 53.6 µM), inactives show at the highest dose activity change, negative = inhibition, most hits filed as inhibitors. 5.4% of 310,000 active; further: nearly all actives have a fitted effect of over 60% in size
# Target sequence (P51450 whole entry, looked up, the tested form may be a part): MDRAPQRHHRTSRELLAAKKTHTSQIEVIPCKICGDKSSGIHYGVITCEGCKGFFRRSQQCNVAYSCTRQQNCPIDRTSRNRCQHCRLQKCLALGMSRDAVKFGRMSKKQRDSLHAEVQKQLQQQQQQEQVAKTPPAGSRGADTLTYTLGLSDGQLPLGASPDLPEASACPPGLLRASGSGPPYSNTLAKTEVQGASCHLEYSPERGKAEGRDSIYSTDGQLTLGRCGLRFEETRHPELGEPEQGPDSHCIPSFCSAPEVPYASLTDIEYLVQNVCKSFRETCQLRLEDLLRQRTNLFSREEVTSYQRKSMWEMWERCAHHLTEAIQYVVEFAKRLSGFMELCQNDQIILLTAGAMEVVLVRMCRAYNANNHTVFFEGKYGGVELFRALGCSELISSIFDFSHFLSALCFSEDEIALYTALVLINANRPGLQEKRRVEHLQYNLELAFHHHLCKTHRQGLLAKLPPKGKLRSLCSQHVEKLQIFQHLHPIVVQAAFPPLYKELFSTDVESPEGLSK
#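 Luminescence from a UAS-regulated Photinus luciferase reporter in stably transfected Drosophila Schneider cells is measured; decreased signal marks ROR gamma inhibition. Fusion expression is induced by 700 uM copper sulfate for 20 hr.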
# ELG1 repair inh: qHTS screen for small molecules that inhibit ELG1-dependent DNA repair in human embryonic kidney (HEK293T) cells expressing luciferase-tagged ELG1. HEK293T ELG1-luciferase reporter, luminescence, 16 h; DNA damage induced by 5-fluorouridine. Potency, µM (titrated, usually from 46.1 µM), without a hit: at the highest dose activity change, negative = inhibition, hits mostly inhibitors. 2.3% of 330,000 active; further: nearly all actives have a fitted effect of over 55% in size
#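 Reporter activity after DNA damage by 5-fluorouridine is monitored. Compound-treated cells incubate 16 hr at 37 °C, then ONE-Glo is added for 30 min before luminescence reading.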
# DT40 TDP1 no CPT: qHTS for Inhibitors of human tyrosyl-DNA phosphodiesterase 1 (TDP1): qHTS in cells in absence of CPT; DT40 Tdp1-/- hTDP1 cells, no CPT, ATP luminescence, 48 h; Potency, µM (titrated, usually from 46.2 µM), without a hit: at the top dose activity change, negative = growth inhibition, actives largely listed as inhibitors; 15% of 420,000 active; AID 686978, 2013; further: nearly all actives have a fitted effect of over 55% in size
#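 Compound effects on proliferation are scored in DT40 Tdp1-/-;hTDP1 cells in the absence of CPT. ATP levels (CellTiter-Glo luminescence) are recorded after a ≥48 hr, 37 °C incubation.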
# DT40 TDP1 CPT: qHTS for Inhibitors of human tyrosyl-DNA phosphodiesterase 1 (TDP1): qHTS in cells in presence of CPT; 12% of 420,000 active; chicken DT40 Tdp1-/-;hTDP1 cells + 20 nM CPT, ATP luminescence, 48 h; Potency, µM (series often up to 46.2 µM), for the others: top-dose activity change, negative = growth inhibition, usual class: inhibitors; further: nearly all actives have a fitted effect of over 55% in size
#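 Cell growth measured by CellTiter-Glo luminescence after a minimum 48 h, 37 C compound exposure with 20 nM CPT in Tdp1-knockout DT40 cells stably expressing hTDP1, seeded 400/well; qHTS titration format.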
# The depositor's hits bear a star; ? = inconclusive; · = no result given; [ ] = dose if it differs, or a comment. In the library only some 15% were active in any assay of this set; here they are far more common. The call rests on the fitted dose curve; in most records, active means well fitted curve in the direction sought with a large enough effect; inconclusive means small, poorly fitted or top-dose-only effect, or another doubt; inactive means no such curve, though single readings can be large; an effect the other way counts as inactive or inconclusive. On the % scale 0 is the no-effect control and ±100 the full control effect; potency means the concentration at half of the fitted maximal effect.
SMILES,VP16 counter,12-LOX inh,RORgamma inh,ELG1 repair inh,DT40 TDP1 no CPT,DT40 TDP1 CPT
O=C(CSc1ncc(CO)n1Cc1ccccc1)Nc1ccc(C(F)(F)F)cc1,·,?,·,·,23µM*,15µM*
Cc1ccc2cccc(O)c2n1,·,·,·,·,7.1µM*,7.1µM*
COc1ccccc1N1C(N)=NC(N)=NC12CCCCC2,-2%,14%,0%,-8%,?,10%
Cc1cc(C)nc(SCC(=O)O)n1,-8%,-5%,-21%,-3%,-11%,-15%
CC(C)C(=O)N1Cc2ccccc2CC2(CCCN(Cc3ccc(O)cc3)C2)C1 (stereo not drawn),·,12%[6.33 µM],·,·,·,·
CCC(c1cccs1)N1C(=O)[C@H]2CN(S(=O)(=O)c3ccc(C)cc3C)C[C@H]2C1=O (stereo partly drawn),·,1%,·,·,·,·
O=c1oc2c(CN3CCCCC3)c(O)ccc2cc1-c1nc2ccccc2[nH]1,6%,26%,14%,?,12%,7%
CC(C)C(NC(=O)C1CCCCC1C)C(=O)O (stereo not drawn),·,2%,·,·,·,·
CCOc1ccc(CN(C)C(=O)[C@H](Cc2ccccc2)NC(=O)OCc2ccccc2)cc1OC,4%,2%,?,?,21µM*,?
CCOc1nc(NCCO)nc(Nc2cc(Cl)ccc2OC)n1,-8%,1%,9%,-17%,?,?
O=C(Nc1ccc(N2CCOCC2)cc1)c1ccc([N+](=O)[O-])o1,?,9%,11µM*,?,12µM*,5.2µM*
CN1C(=O)C(CC(=O)Nc2cccnc2)=C2CCCCC21 (stereo not drawn),·,50%,·,·,·,·
O=C(C1CCCN(S(=O)(=O)c2ccc(Br)s2)C1)N1CCN(c2cccc(Cl)c2)CC1 (stereo not drawn),·,?,·,·,21µM*,16µM*
O=C(Cn1nc(Cl)nc1Cl)c1ccc2c(c1)OCCO2,24%,0%,-29%,-6%,13µM*,5.2µM*
Cc1ccccc1N(C(=O)c1snc(C(N)=O)c1N)C(C(=O)NCC1CCCO1)c1ccc(F)cc1 (stereo not drawn),-10%,6%,8%,-9%,10µM*,15µM*
C=CCNC(=S)NNc1nc2c(c(=O)[nH]1)C1(CCCC1)Cc1ccccc1-2,3.2µM*,?,2.8µM*,-5%,-5%,?
CCOc1ccccc1N1CCN(C(=O)c2csc(C)c2CC)CC1,-20%,-2%,11%,?,21µM*,?
COc1ccc(S(=O)(=O)N2CCC(Oc3ccc(-n4cnnn4)cc3)CC2)cc1,·,-14%,·,·,-25%,10µM*
Cc1ccc(C)c(Cn2c(C(C)NC(=O)c3ccccc3)nc3ccccc32)c1 (stereo not drawn),·,-24%,·,·,21µM*,?
Sc1nnc(-c2ccc(Cl)cc2)n1Cc1ccccc1,·,27%,·,20%,-27%,-16%
Cc1cccnc1C(=O)NC1CCN(c2ccc(=O)n(C)n2)CC1,·,28%,·,·,·,·
Cc1nc2cc(S(=O)(=O)N3CCOCC3)ccc2n1CCNC(=O)C1(C)CC1,·,8%,·,·,·,·
O=C(c1ccc(-c2ccccc2)cc1)c1ccc([N+](=O)[O-])cc1,3%,·,32%,14%,·,·
CN1CCCC2(CCN(C(=O)CCc3ccc(Cl)cc3)C2)C1=O (stereo not drawn),·,13%,·,·,·,·
Cc1ccccc1NS(=O)(=O)c1cnc(N)nc1,·,-6%,·,·,·,·
CC(C)C(=O)NC(=S)N(Cc1ccccc1)Cc1ccccc1,5µM*,-18%,2.8µM*,-1%,16µM*,?

# Source: PubChem BioAssay (National Center for Advancing Translational Sciences (NCATS))
